# Compound activity (PubChem)
# In the library only some 11% were active in any assay of this set; here they are far more common.
# NIH3T3 tox = NIH 3T3 cell cytotoxicity. NIH 3T3 viability, CellTiter-Glo ATP luminescence, 48-72 h. Potency, µM (series often up to 96.7 µM), inactives show at the highest dose activity change, negative = cytotoxicity, actives largely listed as inhibitors. 94,000 tested, 4.3% active. AID 1345082; active means well fitted curve in the direction sought with a large enough effect; inconclusive means small, poorly fitted or top-dose-only effect, or another doubt; inactive means no such curve, though single readings can be large; an effect the other way counts as inactive or inconclusive; further: on the % scale 0 is the no-effect control and ±100 the full control effect; nearly all actives have a fitted effect of over 55% in size
#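 Cells were seeded at 400 per well, treated with pin-transferred compound, and kept 48 or 72 hr at 37 °C before CellTiter-Glo addition and luminescence imaging of cellular ATP.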
# HEK cytotox = HEK 293 cell cytotoxicity | HEK 293 viability, ATP luminescence (CellTiter-Glo), 48-72 h | Potency, µM (series often up to 115 µM), for the others: top-dose activity change, negative = cytotoxicity, hits mostly inhibitors | 94,000 tested, 6.6% active | AID 1345083; active means well fitted curve in the direction sought with a large enough effect; inconclusive means small, poorly fitted or top-dose-only effect, or another doubt; inactive means no such curve, though single readings can be large; an effect the other way counts as inactive or inconclusive; further: on the % scale 0 is the no-effect control and ±100 the full control effect; nearly all actives have a fitted effect of over 60% in size
#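 Read-out: CellTiter-Glo ATP luminescence. Cells: HEK 293, 250 cells/well. Exposure: 48 or 72 hr, 37 degree Celsius.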
# Luciferase inh = blocks purified firefly luciferase enzyme activity | P08659 | purified P. pyralis luciferase, luminescence, biochemical | Potency, µM (top dose mostly 115 µM), actives largely listed as inhibitors | 76,000 tested, 2.5% active; active means well fitted curve in the direction sought with a large enough effect; inconclusive means small, poorly fitted or top-dose-only effect, or another doubt; inactive means no such curve, though single readings can be large; an effect the other way counts as inactive or inconclusive; further: on the % scale 0 is the no-effect control and ±100 the full control effect; nearly all actives have a fitted effect of over 65% in size
#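 Purified 10nM P. pyralis luciferase with 10uM D-luciferin and 10uM ATP in 50mM Tris acetate pH 7.5, 10mM Mg acetate, 0.01% Tween-20, 0.05% BSA. qHTS titration; luminescence read by CCD imager.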
# NPR1 antag = antagonists of human natriuretic peptide receptor Npr1; P16066; HEK293 hNpr1 GloSensor cGMP, ANP-stimulated luminescence; Potency, µM (doses to about 46.3 µM), inactives show top-dose activity change, negative = inhibition, usual class: inhibitors; 76,000 tested, 1.6% active; further: on the % scale 0 is the no-effect control and ±100 the full control effect; nearly all actives have a fitted effect of over 60% in size
# Target sequence (P16066 whole entry, looked up): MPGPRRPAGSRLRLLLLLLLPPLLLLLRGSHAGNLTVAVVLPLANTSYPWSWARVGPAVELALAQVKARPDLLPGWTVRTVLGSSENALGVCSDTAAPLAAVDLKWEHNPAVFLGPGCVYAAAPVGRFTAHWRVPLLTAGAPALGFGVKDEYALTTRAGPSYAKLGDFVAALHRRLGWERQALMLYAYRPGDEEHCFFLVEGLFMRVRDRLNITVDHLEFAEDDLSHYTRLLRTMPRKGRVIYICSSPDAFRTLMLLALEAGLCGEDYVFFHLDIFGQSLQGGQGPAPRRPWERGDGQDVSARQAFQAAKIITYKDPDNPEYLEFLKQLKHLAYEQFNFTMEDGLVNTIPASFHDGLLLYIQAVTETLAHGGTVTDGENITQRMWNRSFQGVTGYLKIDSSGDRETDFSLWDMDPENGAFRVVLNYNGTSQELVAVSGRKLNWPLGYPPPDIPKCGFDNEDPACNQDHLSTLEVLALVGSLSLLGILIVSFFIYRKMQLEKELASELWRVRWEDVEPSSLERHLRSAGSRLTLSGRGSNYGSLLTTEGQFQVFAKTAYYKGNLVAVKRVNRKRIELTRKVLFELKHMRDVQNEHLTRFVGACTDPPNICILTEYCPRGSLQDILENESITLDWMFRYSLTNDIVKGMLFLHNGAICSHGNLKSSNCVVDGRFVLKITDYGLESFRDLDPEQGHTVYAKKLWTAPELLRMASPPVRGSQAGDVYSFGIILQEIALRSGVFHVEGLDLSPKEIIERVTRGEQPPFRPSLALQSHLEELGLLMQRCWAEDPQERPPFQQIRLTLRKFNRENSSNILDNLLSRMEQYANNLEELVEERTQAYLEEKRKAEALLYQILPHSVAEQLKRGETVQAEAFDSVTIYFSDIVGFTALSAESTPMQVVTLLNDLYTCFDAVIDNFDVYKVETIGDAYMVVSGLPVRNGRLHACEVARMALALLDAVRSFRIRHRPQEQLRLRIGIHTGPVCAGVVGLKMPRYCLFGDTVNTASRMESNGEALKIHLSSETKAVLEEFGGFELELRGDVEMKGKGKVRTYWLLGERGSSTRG
#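 HEK293 cells stably expressing human Npr1 and cGMP GloSensor pGS-40F, loaded 2 h with 2% GloSensor reagent, given compound 30 min at room temperature. Luminescence read before and 20 min after 0.1 nM hNppA.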
# Npr1 antag conf = confirmation of human Npr1 natriuretic peptide receptor antagonists. Potency, µM (top dose mostly 57.6 µM), for the others: top-dose activity change, negative = inhibition, actives largely listed as inhibitors. shares compounds with NPR1 antag. 1,400 tested, 76% active. HEK293 hNpr1 cGMP GloSensor luminescence, ANP-stimulated. AID 1347044; further: nearly all actives have a fitted effect of over 70% in size
# NPR2 antag = hNpr2 antagonism, selectivity versus Npr1. Potency, µM (highest dose often 57.6 µM), inactives show at the top dose activity change, negative = inhibition, most hits filed as inhibitors. HEK293 hNpr2 GloSensor cGMP luminescence, CNP-stimulated. shares compounds with NPR1 antag. 1,400 tested, 67% active. AID 1347046; further: nearly all actives have a fitted effect of over 70% in size
# FLuc inh counter = FLuc enzyme inhibition, Npr1 counter-screen; shares compounds with NPR1 antag; AID 1347047; Potency, µM (highest dose often 57.6 µM), for inactives: at the highest dose activity change, negative = inhibition, actives largely listed as inhibitors; 1,400 tested, 0.7% active; purified FLuc enzyme, luminescence, Km substrate; active means well fitted curve in the direction sought with a large enough effect; inconclusive means small, poorly fitted or top-dose-only effect, or another doubt; inactive means no such curve, though single readings can be large; an effect the other way counts as inactive or inconclusive; further: 0% is about no effect
# GloSensor ctrl = control cell line activity, Npr1 antagonist counter-screen; 1,400 tested, 69% active; Potency, µM (titrated, usually from 57.6 µM), for the others: at the highest dose activity change, negative = inhibition, hits mostly inhibitors; HEK293 GloSensor cGMP, SNP-stimulated, luminescence; shares compounds with NPR1 antag; further: on the % scale 0 is the no-effect control and ±100 the full control effect; nearly all actives have a fitted effect of over 70% in size
# An asterisk follows results filed as active; i = inactive; ? = inconclusive; nt = no result shown; [ ] = dose if it differs, or a comment. Unless noted, the call rests on the fitted dose curve. Potency means the concentration at half of the fitted maximal effect.
SMILES,NIH3T3 tox,HEK cytotox,Luciferase inh,NPR1 antag,Npr1 antag conf,NPR2 antag,FLuc inh counter,GloSensor ctrl
Cc1cnc(CC2CCN(C(=O)NCc3ccccc3)C2)n1CC1CC1 (centres undefined),-5.5%,-5.2%,nt,nt,nt,nt,nt,nt
CC(C)N1CC(C(=O)NCCc2ccc(Cl)cc2)NC1=O (centres undefined),-0.2%[138 µM],i,nt,nt,nt,nt,nt,nt
CC(C)CNC(=O)c1ccc(-c2nnc3ccc(NC(=O)C4CC4)cn23)cc1,-25.0%,?,i,1.0%,nt,nt,nt,nt
Cc1cc(F)ccc1NC(=O)c1cc2n(n1)CC(c1ccc(Cl)cc1)OC2 (centres undefined),?,?,i,15.8µM*,27.3µM*,21.7µM*,0.4%,24.3µM*
COc1ccc(-c2noc(CC3CCN(C(=O)c4ccccc4C)CC3)n2)cc1,?,?,i,10µM*,15.3µM*,17.2µM*,3.1%,12.2µM*
O=C(NC1CC1)c1cc(-c2ccsc2)c2nncn2n1,-20.8%[138 µM],-3.2%[172 µM],nt,nt,nt,nt,nt,nt
Cc1ccsc1C(=O)NC1CCCN(c2cc(-c3ccc(F)cc3)[nH]n2)C1 (centres undefined),?,?,?,-29.4%,nt,nt,nt,nt
CC1(c2ccccc2)N(Cc2ccccc2C#N)C(=O)OC12CCN(Cc1c[nH]c3ccccc13)CC2 (centres undefined),22.4µM*,14.1µM*,i,?,19.3µM*,19.3µM*,0.2%,-9.3%
O=C(Nc1ccccc1)N1CCn2c(nn(-c3ccc(C(F)(F)F)cc3)c2=O)C1,?,44.7µM*,i,?,?,?,-2.5%[86.2 µM],?
Fc1ccc(-c2noc([C@@H]3Cc4nc[nH]c4CN3Cc3cc4ccccc4o3)n2)cc1Cl,?,?,?,-26.9%,nt,nt,nt,nt
O=S1(=O)NC2(CCN(Cc3c[nH]c4ccccc34)C2)COc2ccncc21 (centres undefined),3.1%,1.7%,nt,nt,nt,nt,nt,nt
O=C(NCc1cccc(-c2ccccc2)c1)C1CC(=O)N(C2CC2)C1 (centres undefined),-35.5%,-33.2%,i,0.1%,nt,nt,nt,nt
CC(C)(Oc1nn(Cc2cccc(Cl)c2)c2ccccc12)C(=O)N1CCN(CCO)CC1,?,?,i,?,?,?,4.3%,-2.2%
COc1ccc(C(=O)Nc2ccc(-c3noc([C@@H]4CCCN4Cc4ccc(F)c(F)c4)n3)cn2)cc1,?,?,i,10µM*,7.69µM*,9.68µM*,-16.0%,8.62µM*
Cc1ccsc1C(=O)N1CCC2(CC1)NC(=O)N(c1cccc(Cl)c1)N2,?,?,i,-21.8%,nt,nt,nt,nt
COc1ccc(NC(=O)c2cc3n(n2)CC(c2ccc4c(c2)OCO4)OC3)cc1Cl (centres undefined),-4.2%,?,i,?,?,-26.3%,-3.7%,?
O=C(Nc1ccc(Oc2ccccc2)cc1)c1cc2n(n1)CC(c1ccc(Cl)cc1)OC2 (centres undefined),-27.7%,?,i,3.55µM*,3.85µM*,4.85µM*,2.2%,3.85µM*
COc1ccc(CN2C(=O)[C@@H]3C[C@@H](CN3C3CCC3)Oc3ccccc32)cc1,31.6µM*,?,i,?,-26.6%[86.2 µM],?,-18.8%[86.2 µM],0.2%[86.2 µM]
O=C1CC2(CCN(c3nc(-c4ccccc4)no3)CC2)CN1Cc1ccccc1,?,?,i,?,nt,nt,nt,nt
Cc1cc(C)cc(-c2cccc(CN)c2)c1,39.8µM*,56.2µM*,nt,nt,35.3µM*,31.4µM*,4.5%[86.2 µM],?
O=C(c1ccc(F)cc1)N1CCCC(n2cc(-c3nc(-c4ccccc4)no3)nn2)C1 (centres undefined),?,?,?,?,24.3µM*,24.3µM*,?,24.3µM*
O=c1[nH]c2ccccc2n1C1CCN(c2nccc(-c3cccnc3)n2)CC1,31.6µM*,14.1µM*,i,11.2µM*,21.7µM*,24.3µM*,1.0%,19.3µM*
CCOc1ccccc1C(=O)NC1CCN(c2cc(C(F)(F)F)nc(C)n2)CC1,?,?,i,?,24.3µM*,?,2.1%,24.3µM*
CC(C)C(=O)N1CCCCCNC(=O)[C@H]2C[C@H](C(=O)N3CCc4ccccc4C3)C[C@H]21,-11.6%,-35.3%,i,-6.4%,nt,nt,nt,nt
CC(=O)N1CCC(C(=O)N2CCC(c3ccccc3)CC2)CC1,-11.3%[138 µM],2.0%[172 µM],nt,nt,nt,nt,nt,nt
SMILES,NIH3T3 tox,HEK cytotox,Luciferase inh,NPR1 antag,Npr1 antag conf,NPR2 antag,FLuc inh counter,GloSensor ctrl
O=C(c1ccccc1Br)N1CCN(c2cc(-c3ccc(Cl)cc3)[nH]n2)CC1,25.1µM*,?,i,2.51µM*,19.3µM*,19.3µM*,-0.3%,12.2µM*
O=C(NCC1CN(C(=O)Cc2cccc(OC(F)(F)F)c2)CC12CN(c1ccccc1)C2)c1ccccc1 (centres undefined),?,?,i,-0.5%,nt,nt,nt,nt
O=C(O)c1ccc(-c2nc3ncccc3[nH]2)cc1,-9.5%[138 µM],-2.8%[172 µM],i,7.6%[70.6 µM],nt,nt,nt,nt
COC(=O)c1cccc(C(=O)N2CCC(Cc3nc(-c4ccc(OC)cc4)no3)CC2)c1,?,56.2µM*,i,6.31µM*,6.85µM*,8.62µM*,-7.4%,5.44µM*
COCCc1noc(-c2ccccc2OC2CNC2)n1,-22.4%,-1.1%,i,9.0%,nt,nt,nt,nt
CN(c1cc(=O)c2ccnc(-c3ccc(F)c(Cl)c3)c2o1)C1CCOCC1,?,-16.8%[172 µM],i,-10.7%[70.6 µM],nt,nt,nt,nt
c1cncc(COc2cc3c(cn2)NCCN(Cc2ccc4[nH]ccc4c2)C3)c1,?,?,i,8.91µM*,19.8µM*,22.2µM*,1.3%[86.2 µM],19.8µM*
Cc1cc(=O)n(CC(=O)Nc2cccc(Cl)c2)c(N2CCc3ccccc3C2)n1,14.1µM*,?,i,20µM*,-29.7%,-22.7%,0.7%,?
Cc1ccc(C(=O)N2CCc3nc(C)nc(-c4ccc(Cl)cc4)c3CC2)cc1,?,?,i,0.9%,nt,nt,nt,nt
COc1ccc(S(=O)(=O)NC[C@H]2COCc3nc4c(C)cccc4n32)cc1,?,?,i,25.1µM*,17.7µM*,22.2µM*,0.0%[86.2 µM],14µM*
O=C(c1cccc(Br)c1)N1CCN(c2cc(-c3ccc(Cl)cc3)[nH]n2)CC1,31.6µM*,39.8µM*,i,?,24.3µM*,?,-1.3%,?
